Hit rate of the full screen: of about 230,000 compounds, about 1,500 (0.65%) were called active.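 How the source made its calls: active means pattern-corrected inhibition of lipid staining of at least 50% with the nuclear-stain viability signal not falling by more than 50%; inactive means the rest, inconclusive results apart.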 The list comes from a sample in which actives are over-represented; it also holds similar structures and randomly drawn compounds.
test: TAG lipid buildup reduction in H9c2 cells – cell-based, uHTS, fluorescence, primary screen (AID 651582); conditions: Nile Red lipid (TAG) fluorescence, at 12.5 µM, cells loaded with 200 µM oleic acid; DAPI nuclei signal change (viability), lower = more cytotoxic: measured here: DAPI nuclei count viability; inhibition: stronger effect = higher value;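 on inhibition: 0% = DMSO wells and 100% = triacsin C control wells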

| Structure (SMILES) | DAPI nuclei signal change (viability), lower = more cytotoxic [%] | inhibition |
| --- | --- | --- |
| O=C(Nc1ccccc1Cl)Nc1cccc2cccnc12 | 2.86 | 20.5% (inactive) |
| CCN(CC)C(=O)C1=C(C)N(Cc2ccccc2)C(=O)C(CC(=O)NC(c2ccccc2)c2ccccc2)C1 (configuration not stated) | -1.27 | 22.4% (inactive) |
| CC(=O)Nc1ccc2nc(NC(=O)CS(=O)(=O)c3ccc(F)cc3)sc2c1 | -3.72 | -0.551% (inactive) |
| COc1ccc(-c2cc(C(F)(F)F)nc(S(C)(=O)=O)n2)cc1OC | -22.6 | 52.7% (active) |
| Cc1ccc(NC(=O)CN(C)C(=O)c2ccc(Cl)c(S(=O)(=O)NCc3ccco3)c2)cc1 | -5.08 | 12.3% (inactive) |
| CCC1CCCCN1C(=S)NC(=O)c1ccco1 (configuration not stated) | -3.85 | -2.4% (inactive) |
| CC1CCC2(CC1)NC(=O)N(CC(=O)c1ccc3c(c1)OCO3)C2=O (configuration not stated) | 5.46 | -2.45% (inactive) |
| Oc1cccc2cc(-c3ccncc3)cnc12 | -33.8 | 56.3% (active) |
| O=S(=O)(Cc1cc(Sc2ccccc2)nc(-c2ccccc2)n1)c1ccccc1 | -1.14 | 12.7% (inactive) |
| CC(=O)NC(c1cccc(F)c1)c1nc(-c2cccc(F)c2)cs1 (configuration not stated) | 2.1 | -15.8% (inactive) |
| Cc1cccc(N2CCN(c3ccc(NC(=O)/C=C\C(=O)O)cc3)CC2)c1 | 1.52 | 7.15% (inactive) |
